Test results taken from PubChem BioAssay (NCATS).
Inconclusive results are not listed. Entries that show only a call come without a potency. The source made the active and inactive calls. The call rests on the fitted dose curve; in most records, active means well fitted inhibition curve with a large enough effect; inconclusive means small, poorly fitted or top-dose-only effect; inactive means flat fitted curve, though single readings scatter.

Assay: P-glycoprotein substrates identified in KB-8-5-11 adenocarcinoma cell line, qHTS therapeutic library screen (AID 1346987); further: nearly all actives have a fitted effect of over 65% in size
Details: KB-8-5-11 (P-gp overexpressing) viability, CellTiter-Glo, 72 h; series mostly up to 44.5 µM
Outline: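 KB-8-5-11: colchicine-selected sub-line of KB-3-1 over-expressing P-gp; assay medium lacked colchicine. 72 h drug exposure at 37 degree C, CellTiter-Glo.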
Potency means the concentration at half of the fitted maximal effect.

Compound | Potency
C=C1CCC2C(C)(C(=O)O)CCCC2(C)C1CCC(C)CC(=O)O (centres undefined) | inactive
CCOC(=O)CCN(C(=O)c1ccc2c(c1)nc(CNc1ccc(C(=N)N)cc1)n2C)c1ccccn1 | inactive
CCC(C)C(=O)O[C@H]1CCC=C2C=C[C@H](C)[C@H](CC[C@@H](O)C[C@@H](O)CC(=O)O)[C@H]21 (some centres undefined) | inactive
O=C(COc1cccc2c(=O)[nH]ccc12)c1ccccc1 | inactive
COc1cc(C(=O)NC2CCN(C)CC2)c(F)cc1Nc1ncc2c(n1)N(C1CCCC1)CC(F)(F)C(=O)N2C | 0.0517 µM (active)
CC(C)c1cc(CNc2nc(Nc3cc(C4CC4)[nH]n3)cc(N3CCN(C)CC3)n2)on1 | 5.8 µM (active)
CN(C)c1nc(NC2CCC(NC(=O)c3ccc(F)c(F)c3)CC2)nc2ccccc12 (centres undefined) | 20.6 µM (active)
C=CC1C(OC2OC(CO)C(O)C(O)C2O)OC=C(C(=O)OC)C1CC1CC(=O)CC(CCc2ccc(O)cc2)O1 (centres undefined) | inactive
CC1(O)CC(O)C2(O)C=COC(O[C@@H]3O[C@H](CO)[C@@H](O)[C@H](O)[C@H]3O)C12 (some centres undefined) | inactive
COc1cc2nc(N3CCCC3)nc(NCCCCCN3CCCC3)c2cc1OC | inactive
O=C1NC(Cc2ccccc2)C(=O)N2CCCC12 (centres undefined) | inactive
C[C@H]1CC(=O)Nc2cccc(-c3cnn(C(C)(C)C)c3)c2N1 | inactive
COc1cc(O)c([C@@H](CC(=O)N2CC(C)CC(C)C2)c2ccc3c(c2)OCO3)c(OC)c1 (some centres undefined) | inactive
O=C(O)c1ccccc1NC(=O)N1CCC(c2ccccc2C(F)(F)F)CC1 | inactive
CC[C@]1(O)CC2CN(CCc3c([nH]c4ccccc34)[C@@](C(=O)OC)(c3cc4c(cc3OC)N(C=O)[C@H]3[C@@](O)(C(=O)OC)[C@H](OC(C)=O)[C@]5(CC)C=CCN6CC[C@]43[C@@H]65)C2)C1 (some centres undefined) | 2.27 µM (active)
C[C@@H]1COCCN1c1cc(C2(S(C)(=O)=O)CC2)nc(-c2cccc3[nH]ccc23)n1 | 1.46 µM (active)
COC(=O)CC(O)C1OC(c2ccccc2)C(O)C1O (centres undefined) | inactive
OCc1ccc(O[C@@H]2O[C@H](CO)[C@@H](O)[C@H](O)[C@H]2O)cc1 | inactive
C=CC1(C)C=C2CCC3C(C)(C)C(O[C@@H]4O[C@@H](CO)[C@H](O)[C@H]4O)CCC3(C)C2CC1O[C@@H]1O[C@H](C)[C@H](O)[C@H](O)[C@H]1O (some centres undefined) | inactive
CC1(C)CC2=C3C=CC4C5(C)CCC(O)C(C)(C)C5CCC4(C)C3(C)CCC2(C)C(O)C1 (centres undefined) | inactive

Compound | Potency
CNCc1ccc(-c2cc(-c3nc(-c4ccc(S(=O)(=O)C(C)C)cc4)cnc3N)on2)cc1 | 1.3 µM (active)
OCC(CO[C@@H]1O[C@H](CO)[C@@H](O)[C@H](O)[C@H]1O)c1ccc2c(c1)OCO2 (some centres undefined) | inactive
COc1ccc(C2=N[C@@H](c3ccc(Cl)cc3)[C@@H](c3ccc(Cl)cc3)N2C(=O)N2CCNC(=O)C2)c(OC(C)C)c1 | inactive
COc1cc2ncnc(Nc3ccc(O)cc3)c2cc1OC | inactive
C=C(C)C1CCC(C)C12CC(O)C1(C)OC1C2OC(=O)C(N)CCC(=O)O (centres undefined) | inactive
CC(C)(C)Nc1nc2cc(Cl)c(Cl)cc2nc1S(C)(=O)=O | 14.6 µM (active)
CC1=CC2/C=C(\C)CC[C@@H](O)[C@@H](O)[C@@H]3O[C@@H]3C(=O)[C@]23C(=O)N[C@@H](CC(C)C)[C@@H]3[C@@H]1C (some centres undefined) | inactive
COC(=O)CC(C)(O)CC(=O)OCc1ccc(O[C@@H]2O[C@H](CO)[C@@H](O)[C@H](O)[C@H]2O)cc1 (some centres undefined) | inactive
CC(C)NCC(C(=O)N1CCN(c2ncnc3c2C(C)CC3O)CC1)c1ccc(Cl)cc1 (centres undefined) | inactive
C=C1C(OC(=O)/C(C)=C\C)[C@@]23CCC4[C@@](C)(CCC[C@@]4(C)C(=O)O)C2CC[C@H]1C3OC(C)=O (some centres undefined) | inactive
Cc1cc(C)c(CNC(=O)c2cc(-c3ccc(CN4CCOCC4)cc3)cc3c2cnn3C2CCCC2)c(=O)[nH]1 | inactive
Cc1oc2ccccc2c1CNC(=O)NCc1cccs1 | inactive
Cn1cncc1C(N)(c1ccc(Cl)cc1)c1ccc2c(c1)c(-c1cccc(Cl)c1)cc(=O)n2C (centres undefined) | 3.26 µM (active)
CC[C@H](C)[C@H](NC(=O)[C@H]([C@@H](C)CC)N(C)C(C)=O)C(=O)N[C@H](C(=O)N[C@@H](CC(C)C)C(=O)[C@@]1(C)CO1)[C@@H](C)O | 2.59 µM (active)
O=C(O)Cc1ccc2oc(-c3ccc(NC(=O)/C=C/c4ccc(Br)cc4)c(F)c3)nc2c1 | inactive
COc1ccc2[nH]c3c(-c4cccc5ccccc45)nccc3c2c1 | 0.92 µM (active)
c1cc(Nc2cc(C3CC3)[nH]n2)nc(Nc2ccc3nc[nH]c3c2)n1 | 6.51 µM (active)
CC(C)C(N)C(=O)OCCOCn1cnc2c(=O)[nH]c(N)nc21 (centres undefined) | inactive
CC(O)c1cc(C(=O)N[C@@H](C)Cn2ccc(-c3ccc(C#N)c(Cl)c3)n2)n[nH]1 (some centres undefined) | inactive
